Active and inactive are the calls of the source.
Tests used:
[1] = tested on: Wnt5a (protein binding on small-molecule microarray); test: Wnt5a binders on small-molecule microarray, primary screen, biophysical, 635/667 nm fluorescence (AID 1142); conditions: 635 nm fluorescence, higher = more signal;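 further: fluorescence read at 667 nm with signal to noise per printed feature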
[2] = cell viability in Huh7 cells, primary screen, cytotoxicity control for HCV replication inhibitor project, CellTiter-Glo luminescence, basal, 48 h (AID 1143); conditions: Huh7 HCV replicon, higher = more signal, called active from +8 up or from −8 down;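 further: Huh7 hepatoma cells carrying a hepatitis C replication reporter with no stimulus; test concentration not given here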
[3] = CREB reporter modulators without forskolin, primary screen, cell-based, PC12, CRE-LacZ reporter, unstimulated (AID 1145); conditions: no forskolin, luminescence, 4.5 h, higher = more signal, called active from +8 up or from −8 down
[4] = CREB reporter modulators under forskolin, primary screen, cell-based, PC12, CRE-LacZ reporter, forskolin-stimulated (AID 1146); conditions: luminescence, 4.5 h, higher = more signal, called active from +8 up or from −8 down;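 further: PC12 cells with 6xCRE LacZ reporter stimulated by forskolin 10 µM; beta-galactosidase reporter signal reflecting CREB driven transcription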
[5] = molecular target: Streptavidin (Streptomyces avidinii) (UniProt P22629); test: streptavidin binders on small-molecule microarray, primary screen, artefact control for SMM compound annotation, biophysical, 635/667 nm fluorescence (AID 1147); conditions: streptavidin binding, higher = more signal;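 further: signal reflects streptavidin binding to arrayed compounds as a control protein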
Chain of Streptavidin (Streptomyces avidinii) (P22629 whole entry, looked up): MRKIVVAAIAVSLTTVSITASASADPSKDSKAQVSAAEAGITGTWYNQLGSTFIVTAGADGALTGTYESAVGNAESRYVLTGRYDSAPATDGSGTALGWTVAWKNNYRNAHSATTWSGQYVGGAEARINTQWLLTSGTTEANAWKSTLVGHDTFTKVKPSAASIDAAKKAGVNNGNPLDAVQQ

[6] = small-molecule binders of probe aInhba, primary screen, biochemical, small-molecule microarray, 635/667 nm fluorescence (AID 1148); conditions: higher = more signal;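 further: score merges 667nm spot fluorescence with signal-to-noise for antibody binding to printed compounds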
[7] = molecular target: Torsin-1A (Homo sapiens) (UniProt O14656); test: torsin A binders from cell lysate, primary screen, small-molecule microarray, wild-type, 635/667 nm (AID 1149); conditions: COS7 hTOR1A-WT lysate, 635 nm fluorescence, higher = more signal
Chain of Torsin-1A (Homo sapiens) (O14656 whole entry, looked up): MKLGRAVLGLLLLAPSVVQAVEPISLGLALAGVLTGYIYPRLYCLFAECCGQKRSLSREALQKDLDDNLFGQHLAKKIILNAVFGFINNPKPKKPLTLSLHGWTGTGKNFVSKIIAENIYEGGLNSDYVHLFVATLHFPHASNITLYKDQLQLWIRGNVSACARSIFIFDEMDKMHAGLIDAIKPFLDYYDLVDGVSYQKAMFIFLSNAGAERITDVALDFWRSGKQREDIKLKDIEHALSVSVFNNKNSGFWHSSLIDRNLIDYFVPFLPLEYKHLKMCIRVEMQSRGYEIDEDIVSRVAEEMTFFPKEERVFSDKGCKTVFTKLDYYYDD

[8] = molecular target: Torsin-1A (Homo sapiens) (UniProt O14656); test: small-molecule binders of mutant TOR1A in lysate, primary screen, cell lysate, small-molecule microarray, COS7 lysate, 635/667 nm fluorescence (AID 1150); conditions: COS7 hTOR1A mutant lysate, 635 nm fluorescence, higher = more signal;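 further: score pools 667 nm emission and signal to noise measuring lysate protein binding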
[9] = tested on: Sonic hedgehog protein (Shh); test: small-molecule binders of Shh protein, primary screen, biochemical, small-molecule microarray, 635/667 nm fluorescence (AID 1151); conditions: small-molecule microarray binding, 635 nm fluorescence; higher = more signal;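 further: Shh protein binding to compounds spotted on small-molecule microarray slides; score combines spot fluorescence intensity with signal-to-noise across triplicate slides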
[10] = E. coli DRC41 culture turbidity changes, primary screen, E. coli filamentation inducer project, strain DRC41, OD650, 48 h (AID 1152);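 further: E. coli MC1000 strain DRC41 lacking acrAB efflux pump and sulA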; conditions: E. coli DRC41 (acrAB sulA), higher = more signal, called active from +8 up or from −8 down
[11] = small-molecule binders of probe aLefty1, primary screen, biochemical, small-molecule microarray, 635/667 nm fluorescence (AID 1153); conditions: higher = more signal;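 further: score merges spot fluorescence with signal-to-noise ratio from the scanned slide images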
[12] = PSAC antagonists in infected red cells, primary screen, cell-based, P. falciparum Indochina, OD700, 1 h (AID 1154); conditions: P. falciparum Indochina infected RBC osmotic lysis, higher = more signal, called active from +8 up or from −8 down
[13] = PSAC antagonists in infected red cells, primary screen, cell-based, P. falciparum Indochina, OD700, 2 h (AID 1155);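 further: lysis reports solute entry through the parasite surface anion channel PSAC; channel blockers reduce lysis of infected cells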; conditions: P. falciparum Indochina infected erythrocytes, osmotic lysis OD700; higher = more signal, called active from +8 up or from −8 down
[14] = osmotic lysis modulators in infected erythrocytes, primary screen, PSAC antagonist project, cell-based, P. falciparum Indochina, OD700, 3 h (AID 1156); conditions: higher = more signal, called active from +8 up or from −8 down
[15] = PSAC antagonists in infected red cells, primary screen, cell-based, P. falciparum Indochina, OD700, 18 h (AID 1157); conditions: P. falciparum Indochina infected erythrocytes, osmotic lysis OD700, 18 h; higher = more signal, called active from +8 up or from −8 down
[16] = modulators of S6 phosphorylation in cells, primary screen, cell-based, A549, cytoblot, luminescence, serum-stimulated (AID 1158); conditions: A549 phospho-S6 cytoblot, 5 h, higher = more signal;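 further: serum-stimulated A549 lung adenocarcinoma cells; signal is phosphorylated S6 detected by cytoblot immunostaining with HRP secondary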
[17] = molecular target: NADPH oxidase 2 (Homo sapiens) (UniProt P04839); test: NOX2-dependent H2O2 signal modulators, primary screen, NOX inhibitor project, cell-based, HEK293-NOX2, PMA-stimulated, Amplex Red fluorescence (AID 1159); conditions: 45 min, higher = more signal, called active from +8 up or from −8 down; further: test concentration not given here
Chain of NADPH oxidase 2 (Homo sapiens) (P04839 whole entry, looked up): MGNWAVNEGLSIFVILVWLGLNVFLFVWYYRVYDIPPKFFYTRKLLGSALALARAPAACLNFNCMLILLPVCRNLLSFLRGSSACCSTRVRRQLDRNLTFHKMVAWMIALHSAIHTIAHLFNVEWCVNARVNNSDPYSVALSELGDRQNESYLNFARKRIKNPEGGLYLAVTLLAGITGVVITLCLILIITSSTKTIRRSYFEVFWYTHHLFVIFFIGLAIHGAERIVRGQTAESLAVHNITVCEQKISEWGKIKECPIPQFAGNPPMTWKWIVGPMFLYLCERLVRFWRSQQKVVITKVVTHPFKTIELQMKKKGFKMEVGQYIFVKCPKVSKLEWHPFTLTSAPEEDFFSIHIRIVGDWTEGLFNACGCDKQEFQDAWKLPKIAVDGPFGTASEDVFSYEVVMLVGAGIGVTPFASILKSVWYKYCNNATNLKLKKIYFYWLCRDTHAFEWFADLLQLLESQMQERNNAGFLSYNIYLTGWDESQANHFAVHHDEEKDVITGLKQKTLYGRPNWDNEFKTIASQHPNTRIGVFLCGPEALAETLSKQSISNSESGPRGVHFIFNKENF

[18] = molecular target: NADPH oxidase 4 (Homo sapiens) (UniProt Q9NPH5); test: NOX4-dependent H2O2 signal modulators, primary screen, NOX inhibitor project, cell-based, HEK293-NOX4, tetracycline-induced, Amplex Red fluorescence (AID 1160); conditions: 45 min, higher = more signal, called active from +8 up or from −8 down
Chain of NADPH oxidase 4 (Homo sapiens) (Q9NPH5 whole entry, looked up): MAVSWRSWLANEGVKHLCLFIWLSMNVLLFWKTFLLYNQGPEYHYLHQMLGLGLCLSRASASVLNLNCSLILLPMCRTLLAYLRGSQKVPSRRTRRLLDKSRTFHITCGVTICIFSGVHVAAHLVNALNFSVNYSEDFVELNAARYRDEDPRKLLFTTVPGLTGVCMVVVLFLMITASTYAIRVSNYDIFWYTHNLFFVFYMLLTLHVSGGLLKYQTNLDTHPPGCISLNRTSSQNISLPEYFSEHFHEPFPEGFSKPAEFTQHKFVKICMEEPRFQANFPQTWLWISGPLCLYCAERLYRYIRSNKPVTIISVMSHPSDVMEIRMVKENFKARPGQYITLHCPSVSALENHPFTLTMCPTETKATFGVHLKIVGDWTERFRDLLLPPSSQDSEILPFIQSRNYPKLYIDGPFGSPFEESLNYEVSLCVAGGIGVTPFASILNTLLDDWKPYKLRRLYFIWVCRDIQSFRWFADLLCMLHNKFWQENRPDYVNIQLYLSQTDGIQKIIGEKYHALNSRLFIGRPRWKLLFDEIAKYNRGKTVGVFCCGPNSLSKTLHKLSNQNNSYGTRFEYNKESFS

[19] = molecular target: NADPH oxidase 5 (Homo sapiens) (UniProt Q96PH1); test: NOX5-dependent H2O2 signal modulators, primary screen, NOX inhibitor project, cell-based, HEK293-NOX5, Amplex Red fluorescence (AID 1161); conditions: HEK293-NOX5, ionomycin, 45 min, higher = more signal
Chain of NADPH oxidase 5 (Homo sapiens) (Q96PH1 whole entry, looked up): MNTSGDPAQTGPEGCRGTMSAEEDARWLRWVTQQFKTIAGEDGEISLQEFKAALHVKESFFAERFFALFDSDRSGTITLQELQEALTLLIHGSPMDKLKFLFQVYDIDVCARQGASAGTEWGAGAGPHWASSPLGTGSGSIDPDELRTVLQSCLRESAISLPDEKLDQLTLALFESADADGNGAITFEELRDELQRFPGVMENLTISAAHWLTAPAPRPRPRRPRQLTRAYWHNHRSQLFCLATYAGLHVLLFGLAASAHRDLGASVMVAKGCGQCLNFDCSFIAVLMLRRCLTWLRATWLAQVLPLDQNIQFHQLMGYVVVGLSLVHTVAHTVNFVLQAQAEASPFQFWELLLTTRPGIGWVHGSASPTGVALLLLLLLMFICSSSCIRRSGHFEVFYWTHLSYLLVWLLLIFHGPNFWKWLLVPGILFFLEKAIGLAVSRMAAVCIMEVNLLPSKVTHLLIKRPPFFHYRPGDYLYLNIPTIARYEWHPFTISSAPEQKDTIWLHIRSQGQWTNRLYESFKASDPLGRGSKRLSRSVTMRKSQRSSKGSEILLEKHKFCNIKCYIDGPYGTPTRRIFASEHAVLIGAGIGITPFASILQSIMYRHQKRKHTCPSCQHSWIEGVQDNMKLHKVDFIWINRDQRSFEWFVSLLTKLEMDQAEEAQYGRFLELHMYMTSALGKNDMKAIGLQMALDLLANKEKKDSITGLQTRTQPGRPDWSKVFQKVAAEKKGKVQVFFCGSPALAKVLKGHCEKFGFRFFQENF

Row | SMILES | composite z-score [1] | z-score [2] | z-score [3] | z-score [4] | composite z-score [5] | composite z-score [6] | composite z-score [7] | composite z-score [8] | composite z-score [9] | z-score [10] | composite z-score [11] | z-score [12] | z-score [13] | z-score [14] | z-score [15] | z-score [16] | z-score [17] | z-score [18] | z-score [19]
1 | CN(C)CCCC[C@@H]1NC(=O)[C@@H]2C[C@H](C(=O)NCCCCCNC(=O)CS)[C@H](c3ccc(O)cc3)N2C1=O | 0.202 | 0.0694 (inactive) | -0.667 (inactive) | -1 (inactive) | 0.799 | 0.264 | 1.4 | 0.847 | 2.06 | 1.04 (inactive) | -0.227 | 1.06 (inactive) | -1.21 (inactive) | -3.46 (inactive) | -2.25 (inactive) | 0.209 | 0.109 (inactive) | 0.501 (inactive) | 0.398
2 | O=C1OCCC=C[C@H]2OC34C=CCN(Cc5ccccc5)C(=O)[C@H]3N(CCO)C(=O)[C@@H]4C12 (some centres undefined) | -0.17 | -4.38 (inactive) | -0.899 (inactive) | -0.894 (inactive) | -0.88 | -0.285 | -0.42 | -0.261 | -0.127 | 2.51 (inactive) | -0.133 | 1.07 (inactive) | -0.436 (inactive) | -0.769 (inactive) | -0.8 (inactive) | 1.82 | 0.681 (inactive) | -0.573 (inactive) | 0.869
3 | C[C@@H]1NC(=O)CC=C[C@@H](C)[C@@H]2C=C[C@H](O)[C@@H](COC(=O)[C@H](C)NC(=O)CC=C[C@@H](C)[C@@H]3C=C[C@H](O)[C@@H](COC1=O)O3)O2 | 0.0414 | -3.48 (inactive) | -0.925 (inactive) | -0.89 (inactive) | -0.664 | -0.0581 | 0.436 | 0.104 | 1.04 | 0.327 (inactive) | -0.147 | 1.33 (inactive) | -0.302 (inactive) | 0.232 (inactive) | -1.39 (inactive) | 1.64 | 1.28 (inactive) | -0.991 (inactive) | -0.0558
4 | C=C[C@H](OC)[C@@H](OC(=O)Nc1ccc(SC)cc1)c1ccc(OC)c(O)c1 | -0.29 | -0.0203 (inactive) | -0.113 (inactive) | -1.26 (inactive) | -1.28 | -0.128 | -0.678 | 0.157 | 0.417 | 2 (inactive) | 0.0004 | 18.9 (active) | 2.11 (inactive) | -0.454 (inactive) | -1.02 (inactive) | 0.738 | -2.57 (inactive) | -1.35 (inactive) | -0.943
5 | CCC(=O)[C@]12O[C@@]3([C@@H]4C(=O)OCC[C@@H]41)N(Cc1ccccc1)C(C)=C(C(=O)OC)[C@@H](c1ccccc1)N3C2=O | -0.183 | -0.596 (inactive) | 1.01 (inactive) | -1.32 (inactive) | -0.444 | -0.0448 | -0.453 | -0.296 | 1.16 | 0.57 (inactive) | -0.243 | 0.34 (inactive) | -1.22 (inactive) | 0.573 (inactive) | -1.74 (inactive) | 0.21 | 1.2 (inactive) | 0.785 (inactive) | 0.538
6 | O=C1c2ccccc2[C@](Cc2ccccc2I)(C(=O)O)[C@H](c2ccc(CO)cc2)N1C1CCCCC1 | 0.818 | -4.42 (inactive) | 0.001 (inactive) | -0.298 (inactive) | 0.947 | 0.0676 | 0.0702 | 0.76 | 0.636 | 2.84 (inactive) | 0.138 | 3.72 (inactive) | 0.525 (inactive) | 0.974 (inactive) | -0.339 (inactive) | 2.86 | 1.06 (inactive) | -0.737 (inactive) | -0.473
7 | C=C(COC)/C(=C/C[C@@H](OC(=O)c1ccncc1)c1ccc(OCCO)cc1)c1cc(C(=O)OC)ccc1OC | 0.147 | -2.43 (inactive) | 9.09 (active) | -2.02 (inactive) | 1.14 | 0.0212 | 1.06 | 0.838 | 0.811 | 2.31 (inactive) | 0.0686 | 14.6 (active) | 0.629 (inactive) | 1.35 (inactive) | -1.53 (inactive) | 0.866 | 1.98 (inactive) | 2.24 (inactive) | -0.63
8 | CO[C@]12C=C(Br)[C@@H](C[C@@H]1c1ccccc1)[C@@]1(CO1)C2=O | -0.002 | -1.7 (inactive) | -0.323 (inactive) | 2 (inactive) | 0.4 | -0.0221 | 0.271 | 0.309 | 0.522 | 2.36 (inactive) | 0.166 | -0.0452 (inactive) | -0.698 (inactive) | 0.422 (inactive) | -1.7 (inactive) | 0.716 | 0.575 (inactive) | 0.625 (inactive) | 0.339
9 | CC(C)(C)OC(=O)CC[C@]1(C(=O)NCCN2CCOCC2)N=C(c2ccc(OCCCO)cc2)O[C@H]1c1ccccc1CN=[N+]=[N-] | 0.358 | -1.11 (inactive) | 1.57 (inactive) | -1.79 (inactive) | 0.225 | 0.0386 | 0.474 | 1.06 | -0.577 | 1.66 (inactive) | -0.0162 | 9.62 (active) | 0.121 (inactive) | 0.434 (inactive) | -1.81 (inactive) | 1.04 | 1.06 (inactive) | 0.755 (inactive) | 0.699
10 | COCCOC(=O)N1C(=O)[C@@]2(c3ccccc31)[C@H](C(=O)N1CCc3cc(OC)c(OC)cc3C1)[C@H]1C(=O)O[C@H](c3ccccc3)[C@H](c3ccccc3)N1[C@@H]2c1ccccc1OCCO | 0.0374 | -3.27 (inactive) | -0.183 (inactive) | -1.12 (inactive) | 0.686 | 0.0228 | 0.435 | 0.243 | 1.38 | 2.1 (inactive) | 0.391 | 8.34 (active) | 1.35 (inactive) | 1.38 (inactive) | 0.123 (inactive) | 2.25 | 2.12 (inactive) | 1.46 (inactive) | 0.00739
11 | C=CCNC(=O)[C@H]1[C@@H]2C(=O)O[C@@H](c3ccccc3)[C@@H](c3ccccc3)N2[C@@H](c2ccc(O)cc2)[C@]12C(=O)Nc1ccc(C#CCNC(N)=O)cc12 | -0.261 | -0.23 (inactive) | -0.594 (inactive) | -0.759 (inactive) | -0.96 | 0.468 | -0.109 | 0.0926 | 0.103 | 1.86 (inactive) | 0.599 | 1.7 (inactive) | 1.29 (inactive) | 0.682 (inactive) | 0.506 (inactive) | 0.583 | 1.19 (inactive) | -0.188 (inactive) | 0.1

From PubChem BioAssay
